Test results taken from PubChem BioAssay (NCATS).
Results filed as inconclusive are left out. Calls of active or inactive are those of the source. Unless noted, the call rests on the fitted dose curve; in most records, active means well fitted curve in either direction with a large enough effect (not every such curve was filed as active); inconclusive means small, poorly fitted or top-dose-only effect, or another doubt; inactive means flat fitted curve, though single readings scatter.

Key:
[1] = test system: HIV-1 nucleocapsid protein NCp7 (binding to TG oligonucleotide); assay: HIV Nucleocapsid (AID 346; call rule not given here;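 further: potency means the concentration at half of the fitted maximal effect; potency is for inhibitors that block NC binding and lower polarization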); details: HIV-1 NC / fluorescein-TGTGTGTG probe, fluorescence polarization
Procedure, shortened: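 10 nM TG4xF probe with 100 nM nucleocapsid protein in high-salt Hepes pH 7.5 (250mM NaCl) containing 1uM ZnCl2 and reducing agents. Compound inhibition of binding was read as fluorescein polarization after 1 hr at room temperature.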

[2] = target: Lysosomal acid glucosylceramidase (Homo sapiens) (UniProt P04062); assay: Glucocerebrosidase-p2 (AID 348; in the data active means potency below about 10 µM; further: potency means the concentration at half of the fitted maximal effect); details: purified GBA, blue fluorogenic substrate, 40 min
Sequence of Lysosomal acid glucosylceramidase (Homo sapiens) (P04062 whole entry, looked up): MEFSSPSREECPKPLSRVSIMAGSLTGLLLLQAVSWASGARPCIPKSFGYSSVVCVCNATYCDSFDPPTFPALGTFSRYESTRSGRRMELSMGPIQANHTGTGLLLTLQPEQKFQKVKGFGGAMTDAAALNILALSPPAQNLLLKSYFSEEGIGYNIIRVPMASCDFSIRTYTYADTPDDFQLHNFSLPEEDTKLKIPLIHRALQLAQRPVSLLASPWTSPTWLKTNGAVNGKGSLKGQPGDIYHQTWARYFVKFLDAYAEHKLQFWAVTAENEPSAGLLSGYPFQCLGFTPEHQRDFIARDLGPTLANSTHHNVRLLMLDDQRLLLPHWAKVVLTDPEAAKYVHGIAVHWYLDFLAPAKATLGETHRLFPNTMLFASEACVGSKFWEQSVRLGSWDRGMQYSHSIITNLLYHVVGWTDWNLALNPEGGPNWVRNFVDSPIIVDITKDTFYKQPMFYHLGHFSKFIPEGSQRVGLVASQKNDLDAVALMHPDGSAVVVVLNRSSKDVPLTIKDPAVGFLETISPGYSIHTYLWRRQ
Procedure, shortened: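 Compounds titrated from 0.6 nM upwards against 0.2 nM enzyme in pH 5.9 citric acid/KH2PO4, taurocholate, tween-20; blue fluorogenic substrate 80 uM, 40 min room temperature, stopped and read Ex 365/Em 440 for AC50.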

[3] = AP1 Signaling Pathway (AID 357); details: ME-180 AP-1-bla reporter, EGF-induced, beta-lactamase ratio, 5 h; at 7.69 µM (top of the series) unless noted;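 further: ME-180 reporter cells stimulated with EGF at its EC50 level; on the % scale 0 is the no-effect control and ±100 the full control effect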
Procedure, shortened: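 Cells are seeded overnight, exposed to compound titrations and an EC50 level of EGF for 5 hours at 37 °C, then loaded with CCF4 dye for 2.5 hours. Beta-lactamase activity under the AP-1 element is read as a blue/green ratio.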

[4] = target: Cytochrome P450 1A2 (Homo sapiens) (UniProt P05177); assay: p450-cyp1a2 (AID 410; calls by dose curve; further: potency means the concentration at half of the fitted maximal effect;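 on activity change, negative = inhibition: -100% = full effect of reference inhibitor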); details: recombinant CYP1A2, luciferin-ME demethylation, luminescence; series mostly up to 11.4 µM
Sequence of Cytochrome P450 1A2 (Homo sapiens) (P05177 whole entry, looked up): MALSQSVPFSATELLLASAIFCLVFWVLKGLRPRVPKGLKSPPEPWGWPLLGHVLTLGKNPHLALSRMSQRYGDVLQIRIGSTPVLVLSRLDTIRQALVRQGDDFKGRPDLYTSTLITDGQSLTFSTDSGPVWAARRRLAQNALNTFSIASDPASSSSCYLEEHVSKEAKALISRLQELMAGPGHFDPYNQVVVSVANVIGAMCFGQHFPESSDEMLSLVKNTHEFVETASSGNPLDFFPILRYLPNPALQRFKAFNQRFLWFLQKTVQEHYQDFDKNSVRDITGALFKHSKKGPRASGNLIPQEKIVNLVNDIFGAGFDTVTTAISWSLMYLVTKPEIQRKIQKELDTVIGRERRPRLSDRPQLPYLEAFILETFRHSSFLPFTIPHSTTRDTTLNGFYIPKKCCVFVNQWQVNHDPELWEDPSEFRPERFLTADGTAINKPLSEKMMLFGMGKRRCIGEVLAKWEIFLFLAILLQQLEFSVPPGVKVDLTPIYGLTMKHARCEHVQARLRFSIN
Procedure, shortened: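 20nM CYP1A2 with 100uM Luciferin-ME (at Km) in 100mM KPO4; compound preincubated 10 min, NADPH regeneration added, 60 min at room temperature. Luciferin quantified by luminescence after detection reagent; normalized to 57 uM furafylline.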

[5] = NFAT Signaling Pathway (AID 444); details: Jurkat NFAT-bla M1, carbachol, beta-lactamase ratio, 5 h; at 7.69 µM (top of the series) unless noted;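 further: carbachol stimulus at about its EC50 of 1 µM final; on the % scale 0 is the no-effect control and ±100 the full control effect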
Procedure, shortened: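 Read-out: CCF4 FRET ratio (460 nm/530 nm) after 1 h RT dye loading, used for %activity and AC50 from titration series. Cells: Jurkat NFAT-β-lactamase/M1 line, treated with compound plus 1 uM carbachol for 5 h, 37 °C.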

[6] = Stat Signaling Pathway (AID 446); details: ME-180 SIE beta-lactamase reporter, IL-6 stimulated, 5 h; at 7.69 µM (top of the series) unless noted;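 further: ME-180 cervical cancer cells given 40 pM IL-6 alongside compound; SIE-controlled beta-lactamase reporter measured as 460/530 nm FRET emission ratio; on the % scale 0 is the no-effect control and ±100 the full control effect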
Procedure, shortened: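 ME-180 SIE-bla cells; overnight plating; cpd + IL-6 40 pM, 5 h, 37 C; LiveBLAzer 2.5 h RT; 460/530 nm emission ratio. Normalized to 300 pM IL-6 and 125 nM JAK inhibitor controls.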

[7] = target: Glucocorticoid receptor (Homo sapiens) (UniProt P04150); assay: GR-GFP Redistribution (AID 450;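 active means compounds whose dose series gives a full or clear partial fitted curve of increased nuclear translocation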; further: potency means the concentration at half of the fitted maximal effect); details: U2OS GR-GFP nuclear translocation, laser cytometry, 2 h
Sequence of Glucocorticoid receptor (Homo sapiens) (P04150 whole entry, looked up, the tested form may be a part): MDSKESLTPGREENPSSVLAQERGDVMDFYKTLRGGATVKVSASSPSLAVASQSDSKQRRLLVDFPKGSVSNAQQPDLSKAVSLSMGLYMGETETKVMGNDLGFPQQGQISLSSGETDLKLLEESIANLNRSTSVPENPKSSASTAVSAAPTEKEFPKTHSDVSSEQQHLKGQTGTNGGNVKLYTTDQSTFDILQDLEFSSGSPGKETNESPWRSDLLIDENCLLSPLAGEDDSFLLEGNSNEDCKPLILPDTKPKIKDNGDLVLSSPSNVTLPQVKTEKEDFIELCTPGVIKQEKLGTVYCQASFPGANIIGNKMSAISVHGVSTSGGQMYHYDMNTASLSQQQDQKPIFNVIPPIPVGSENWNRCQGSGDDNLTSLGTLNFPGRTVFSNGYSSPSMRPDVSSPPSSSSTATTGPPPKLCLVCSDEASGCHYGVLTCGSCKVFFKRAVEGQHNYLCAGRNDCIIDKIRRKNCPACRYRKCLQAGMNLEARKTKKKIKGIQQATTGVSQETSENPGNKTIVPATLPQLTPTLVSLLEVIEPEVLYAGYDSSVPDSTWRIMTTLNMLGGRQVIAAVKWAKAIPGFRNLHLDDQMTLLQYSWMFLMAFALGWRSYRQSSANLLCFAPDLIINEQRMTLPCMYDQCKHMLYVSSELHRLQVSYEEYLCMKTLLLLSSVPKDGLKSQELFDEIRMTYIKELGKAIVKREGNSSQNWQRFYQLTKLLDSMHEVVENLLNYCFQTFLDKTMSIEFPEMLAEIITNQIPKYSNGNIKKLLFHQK

[8] = target: Glucocorticoid receptor (Homo sapiens) (UniProt P04150); assay: GR-EFC Redistribution (AID 451; calls by dose curve; further: potency means the concentration at half of the fitted maximal effect); details: CHO-K1 GR-EFC translocation, beta-gal luminescence, 2 h
Procedure, shortened: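 Translocation of GR-ED fusion to nuclear EA restores b-gal, read by luminescence after 1 h room-temperature detection. Engineered CHO-K1 biosensor cells, 1,000/well, exposed 2 h at 37 C to titrations up to 46 uM final.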

[9] = target: Mitogen-activated protein kinase 10 (Mus musculus) (UniProt Q61831); assay: JNK3 AlphaScreen Assay (AID 530); details: JNK3 lysate, c-Jun phosphorylation; series mostly up to 57.1 µM;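 further: kinase came from lysate of stimulated human HepG2 cells; signal reports phosphorylation of biotinylated GST-cJun 1-79 at Ser73 with 10 µM ATP; on the % scale 0 is the no-effect control and ±100 the full control effect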
Procedure, shortened: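 Compound titrations were preincubated 15 minutes at room temperature with substrate, antibody and pre-activated JNK3-containing HepG2 lysate. Reactions were started with 10 uM ATP and stopped with EDTA-containing bead buffer for AlphaScreen detection.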

[10] = target: 3',5'-cyclic-AMP phosphodiesterase 4B (Homo sapiens) (UniProt Q07343); assay: qHTS Assay for Inhibitors of PDE-IV (AID 607; active means well fitted activation curve with a large enough effect in the main read-out, with a control signal flat, not every such curve was filed as active; further: % of control where 0% means no effect); details: HEK293 ACTOne CNG channel cells, membrane potential fluorescence; series mostly up to 22.9 µM
Sequence of 3',5'-cyclic-AMP phosphodiesterase 4B (Homo sapiens) (Q07343 whole entry, looked up): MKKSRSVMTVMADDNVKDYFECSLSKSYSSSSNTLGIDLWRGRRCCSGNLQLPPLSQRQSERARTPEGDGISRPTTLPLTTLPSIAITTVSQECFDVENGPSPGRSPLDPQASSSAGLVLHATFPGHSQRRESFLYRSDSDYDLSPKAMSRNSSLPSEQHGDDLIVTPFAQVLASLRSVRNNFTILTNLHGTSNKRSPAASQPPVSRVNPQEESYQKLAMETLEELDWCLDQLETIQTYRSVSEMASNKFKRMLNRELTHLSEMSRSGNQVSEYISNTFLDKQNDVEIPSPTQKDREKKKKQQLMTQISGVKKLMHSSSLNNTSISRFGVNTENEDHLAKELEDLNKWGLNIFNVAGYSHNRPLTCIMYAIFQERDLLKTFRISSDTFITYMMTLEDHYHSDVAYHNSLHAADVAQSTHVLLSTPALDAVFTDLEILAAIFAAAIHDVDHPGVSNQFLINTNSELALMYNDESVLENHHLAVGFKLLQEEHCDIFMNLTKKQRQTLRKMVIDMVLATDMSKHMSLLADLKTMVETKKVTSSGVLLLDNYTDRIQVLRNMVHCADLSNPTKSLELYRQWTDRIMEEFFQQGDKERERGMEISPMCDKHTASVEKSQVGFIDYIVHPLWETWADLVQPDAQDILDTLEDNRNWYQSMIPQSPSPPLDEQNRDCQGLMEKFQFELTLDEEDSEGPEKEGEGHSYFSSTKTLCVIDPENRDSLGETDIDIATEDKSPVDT
Procedure, shortened: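 ACTOne HEK293 cells carry a modified cAMP-gated CNG channel and express endogenous PDE4; plated 1000 cells/well, compounds up to 22.9 uM final. Membrane-potential dye fluorescence (ex 535/em 590) was read; parental cells received 10 uM forskolin + 100 uM RO 20-1724.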

[11] = target: Cytochrome P450 3A4 (Homo sapiens) (UniProt P08684); assay: qHTS Assay for Activators of Cytochrome P450 3A4 (AID 885; active means well fitted curve in the direction sought with a large enough effect; an effect the other way counts as inactive or inconclusive; further: nearly all actives have a fitted effect of over 65% in size); details: recombinant CYP3A4, Luciferin-PPXE luminescence, 60 min; series mostly up to 57.1 µM
Sequence of Cytochrome P450 3A4 (Homo sapiens) (P08684 whole entry, looked up): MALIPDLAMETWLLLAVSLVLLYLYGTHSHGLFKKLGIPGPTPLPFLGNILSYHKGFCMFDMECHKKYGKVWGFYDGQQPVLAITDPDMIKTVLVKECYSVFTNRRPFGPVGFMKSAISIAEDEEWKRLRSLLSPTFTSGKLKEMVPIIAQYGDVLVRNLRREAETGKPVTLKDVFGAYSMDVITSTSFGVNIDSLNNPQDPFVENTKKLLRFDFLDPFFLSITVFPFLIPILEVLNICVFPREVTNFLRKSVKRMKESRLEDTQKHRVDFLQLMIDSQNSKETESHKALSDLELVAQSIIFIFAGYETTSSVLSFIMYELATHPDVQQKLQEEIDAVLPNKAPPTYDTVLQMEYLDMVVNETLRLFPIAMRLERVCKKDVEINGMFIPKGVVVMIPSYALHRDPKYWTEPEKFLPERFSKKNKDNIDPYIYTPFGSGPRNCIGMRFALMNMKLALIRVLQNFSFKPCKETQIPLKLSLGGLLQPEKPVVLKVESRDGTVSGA
Procedure, shortened: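 20nM CYP3A4 + 25uM Luciferin-PPXE (=KM), 200mM KPO4; cpd 10 min RT; NADPH regen, 60 min RT; stop w/ detection buffer, 20 min; luminescence. Normalized to 57 uM ketoconazole.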

[12] = target: Cytochrome P450 2D6 (Homo sapiens) (UniProt P10635); assay: qHTS Assay for Inhibitors and Substrates of Cytochrome P450 2D6 (AID 891; active means well fitted curve in the direction sought with a large enough effect; an effect the other way counts as inactive or inconclusive; further: potency means the concentration at half of the fitted maximal effect; nearly all actives have a fitted effect of over 60% in size); details: recombinant CYP2D6, luciferin-ME EGE luminescence; series mostly up to 11.4 µM
Sequence of Cytochrome P450 2D6 (Homo sapiens) (P10635 whole entry, looked up): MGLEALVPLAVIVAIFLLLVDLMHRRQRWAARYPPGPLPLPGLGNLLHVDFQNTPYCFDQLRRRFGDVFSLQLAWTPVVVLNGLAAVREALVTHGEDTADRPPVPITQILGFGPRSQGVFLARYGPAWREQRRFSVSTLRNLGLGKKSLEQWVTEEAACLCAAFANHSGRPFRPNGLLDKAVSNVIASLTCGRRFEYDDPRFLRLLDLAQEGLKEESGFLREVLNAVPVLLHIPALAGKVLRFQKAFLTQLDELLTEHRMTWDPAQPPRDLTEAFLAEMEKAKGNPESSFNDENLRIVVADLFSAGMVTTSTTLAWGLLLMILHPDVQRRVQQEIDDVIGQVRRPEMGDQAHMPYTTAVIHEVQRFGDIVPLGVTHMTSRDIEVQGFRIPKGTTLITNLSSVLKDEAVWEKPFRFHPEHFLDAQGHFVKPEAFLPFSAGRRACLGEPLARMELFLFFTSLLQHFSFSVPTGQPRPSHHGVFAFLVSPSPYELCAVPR
Procedure, shortened: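 Human CYP2D6 (5 nM) with 30 uM Luciferin-ME EGE (at Km) in 100 mM KPO4, compound preincubated 10 min, then NADPH regeneration system for 60 min at room temperature. Luciferin read by luminescence; normalized to 1.43 uM quinidine.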

[13] = target: Cytochrome P450 3A4 (Homo sapiens) (UniProt P08684); assay: qHTS Assay for Inhibitors and Substrates of Cytochrome P450 3A4 (AID 884; active means well fitted curve in the direction sought with a large enough effect; an effect the other way counts as inactive or inconclusive; further: potency means the concentration at half of the fitted maximal effect; nearly all actives have a fitted effect of over 50% in size); details: recombinant CYP3A4, Luciferin-PPXE luminescence; series mostly up to 57.1 µM
Procedure, shortened: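 20 nM human CYP3A4 with 25 uM Luciferin-PPXE (at KM) in 200 mM KPO4, preincubated 10 min with compound; NADPH regeneration started a 60 min RT reaction. Luciferin detected by luminescence, normalized to 57 uM ketoconazole as full inhibition.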

O=c1c(-c2cc(F)cc(F)c2)nc2cncnc2n1Cc1ccccc1
inactive: Potency [1] > 20 µM

[N-]=[N+]=NCC(=O)c1c[nH]c(=O)[nH]c1=O
inactive: Potency [2] > 11.4 µM | activity change, negative = inhibition [3] 12.2% | activity change, negative = inhibition [4] 0.1% [at 2.29 µM] | activity change, negative = inhibition [5] 5.05% | activity, negative = inhibition [6] 1.86% | Potency [7] > 46 µM | Potency [8] > 9.22 µM | activity change, negative = inhibition [9] 0.476% [at 11.4 µM] | outcome [10]

COc1ccccc1CN1CCCC2(CCN(C(=O)Oc3ccccc3)CC2)C1
inactive: Potency [1] > 20 µM | Potency [2] > 11.4 µM | activity change, negative = inhibition [3] 3.33% | Potency [4] | activity, negative = inhibition [6] 1.52% | Potency [8] > 46 µM | Potency [9] | outcome [10] | Potency [11]
active: Potency [12] 3.98 µM

CN(C)c1ncnc2ccc(-c3cccnc3)cc12
inactive: Potency [1] > 20 µM

c1ccc(Nc2nc(-c3ccc4c(c3)OCO4)nc3ccccc23)cc1
inactive: Potency [1] > 20 µM

CS(=O)(=O)N1CCC2(CCCN(C(=O)Nc3ccccc3)C2)CC1
inactive: Potency [1] > 20 µM

c1csc(CNc2cc(-c3ccoc3)ncn2)c1
inactive: Potency [1] > 20 µM

c1csc(CN2CCCC3(CCNCC3)C2)n1
inactive: Potency [1] > 20 µM | Potency [2] > 11.4 µM | activity change, negative = inhibition [3] 10.8% | Potency [4] | activity change, negative = inhibition [5] -10.2% | activity, negative = inhibition [6] -5.01% | Potency [8] > 46 µM | Potency [9] | outcome [10]

O=C(O)C[C@H]1NCc2cc3ccccc3nc21
inactive: Potency [2] > 11.4 µM | activity change, negative = inhibition [3] 2.39% | activity change, negative = inhibition [4] -4.9% [at 2.29 µM] | activity change, negative = inhibition [5] 13.5% | activity, negative = inhibition [6] 5.32% | Potency [7] > 46 µM | Potency [8] > 9.22 µM | activity change, negative = inhibition [9] 1.75% [at 11.4 µM] | outcome [10]

O=C(O)C(C(=O)O)P(=S)(S)c1ccccc1 (centres undefined)
inactive: Potency [2] > 11.4 µM | activity change, negative = inhibition [3] 3.83% | Potency [4] | activity change, negative = inhibition [5] 11.1% | activity, negative = inhibition [6] 2.85% | Potency [7] > 46 µM | Potency [8] > 9.22 µM | activity change, negative = inhibition [9] 2.73% [at 11.4 µM] | outcome [10]

NCCc1c[nH]c2ccc(OC(=O)C(=O)O)cc12
active: Potency [4] 2.51 µM
inactive: Potency [2] > 11.4 µM | activity change, negative = inhibition [3] 9.07% | activity change, negative = inhibition [5] 6.17% | activity, negative = inhibition [6] 10.1% | Potency [7] > 46 µM | Potency [8] > 9.22 µM | activity change, negative = inhibition [9] 8.58% [at 11.4 µM] | outcome [10]

N[C@@H](CSC1c2ccccc2-c2ccccc21)C(=O)O
active: Potency [4] 2.51 µM
inactive: Potency [2] > 11.4 µM | activity change, negative = inhibition [3] 0.63% | activity change, negative = inhibition [5] -6.99% | activity, negative = inhibition [6] 3% | Potency [7] > 46 µM | Potency [8] > 9.22 µM | activity change, negative = inhibition [9] -0.997% [at 11.4 µM] | outcome [10]

COc1ccccc1-c1nccc(-n2ccnc2)n1
inactive: Potency [1] > 20 µM

NS(=O)(=O)c1ccc(-c2ccc([As](=O)(O)O)cc2)cc1
inactive: Potency [2] > 11.4 µM | activity change, negative = inhibition [3] 0.512% | Potency [4] | activity change, negative = inhibition [5] 17.3% | activity, negative = inhibition [6] 6.23% | Potency [7] > 46 µM | Potency [8] > 9.22 µM | activity change, negative = inhibition [9] 2.57% [at 11.4 µM] | outcome [10]

O=C(Oc1ccccc1)N1CCC[C@@]2(CCN(Cc3nccs3)C2)C1
inactive: Potency [1] > 20 µM | Potency [2] > 11.4 µM | activity change, negative = inhibition [3] -15.6% | activity change, negative = inhibition [5] -0.597% | Potency [8] > 46 µM | Potency [9] | outcome [10]

COC(=O)N1CCC[C@@]2(CCN(C(=O)Nc3ccc(OC)cc3)C2)C1
inactive: Potency [1] > 20 µM

CN(C)c1ncc2nc(-c3ccc(F)cc3)c(=O)n(Cc3cccs3)c2n1
inactive: Potency [1] > 20 µM | Potency [11]

CCC1(CCSC(=N)N)C(=O)NC(=O)NC1=O
inactive: Potency [2] > 11.4 µM | activity change, negative = inhibition [3] 6.2% | activity change, negative = inhibition [4] -10.9% [at 2.29 µM] | activity change, negative = inhibition [5] 1.26% | activity, negative = inhibition [6] -4.63% | Potency [7] > 46 µM | Potency [8] > 9.22 µM | activity change, negative = inhibition [9] 3.03% [at 11.4 µM] | outcome [10]

CNc1nc(-c2ccc(C(=O)N(C)C)cc2)nc2ccccc12
inactive: Potency [1] > 20 µM

COc1ccc(CNc2ncnc3ccc(-c4ccc(C(=O)N(C)C)cc4)cc23)c(OC)c1
inactive: Potency [1] > 20 µM

N[C@H](Cc1c[nH]c2ccccc12)P(=O)(O)O
inactive: Potency [2] > 11.4 µM | activity change, negative = inhibition [3] -3.26% | Potency [4] | activity change, negative = inhibition [5] -3.98% | activity, negative = inhibition [6] -3.09% | Potency [7] > 46 µM | Potency [8] > 9.22 µM | activity change, negative = inhibition [9] 4.66% [at 11.4 µM] | outcome [10]

c1cncc(CNc2cc(-c3ccc4c(c3)OCO4)ncn2)c1
active: Potency [13] 0.794 µM
inactive: Potency [1] > 20 µM | Potency [11]

COCC(=O)N1CCC2(CCN(Cc3cc(C(F)(F)F)cc(C(F)(F)F)c3)CC2)CC1
inactive: Potency [1] > 20 µM

O=C(c1cc(C(F)(F)F)cc(C(F)(F)F)c1)N1CCC[C@@]2(CCN(Cc3ccncc3)C2)C1
inactive: Potency [1] > 20 µM

COCC(=O)N1CCC2(CCCN(Cc3ccccc3)C2)CC1
inactive: Potency [1] > 20 µM

COc1cc2c(cc1OC)[C@@]13CCN4CC5=CCO[C@H](CC(=O)O)[C@@H]([C@H]1N2)[C@H]5C[C@H]43
inactive: Potency [2] > 11.4 µM | activity change, negative = inhibition [3] -1.41% | Potency [4] | activity change, negative = inhibition [5] 9.02% | activity, negative = inhibition [6] 1.37% | Potency [7] > 46 µM | Potency [8] > 9.22 µM | activity change, negative = inhibition [9] 4.42% [at 11.4 µM] | outcome [10]

Cc1cccc(CNc2nc(-c3cccnc3)nc3ccccc23)c1
inactive: Potency [1] > 20 µM

CC(C)CC(=O)C[C@H](O)C(Cl)(Cl)Cl
inactive: Potency [2] > 11.4 µM | activity change, negative = inhibition [3] 3.65% | Potency [4] | activity change, negative = inhibition [5] -9% | activity, negative = inhibition [6] -1.91% | Potency [7] > 46 µM | Potency [8] > 9.22 µM | activity change, negative = inhibition [9] 5.57% [at 11.4 µM] | outcome [10]
